Measurements published in PubChem BioAssay (EPA / NIEHS).
Values joined by “and” are separate entries in the source; they are usually repeats but may differ in a detail not shown here. Identical values can stand only once. Some structures have more than one record in an assay (separate samples or runs), and their calls can disagree. Active and inactive are the calls of the source. The calls were made as follows: active = hit-call score of the fitted dose curve at least 0.9, where 1 is the maximum; inactive = score below 0.9.

Legend:
[1] = read-out: Macrophage colony-stimulating factor (MCSF), CSF1 (gene 1435); assay: BSK_hDFCGF_MCSF: BioMAP Diversity Plus: hDFCGF Assay for Macrophage colony-stimulating factor (MCSF) Biomarker Activity (AID 2283060); conditions: primary human foreskin fibroblasts; actives raise or lower the signal
Outline: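 fibroblasts (human foreskin, primary), 24 h post-dose; M-CSF by ELISA; bidirectional fit, DMSO = baseline.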

[2] = BSK_hDFCGF_SRB: Viability Assessment in the BioMAP Diversity Plus: hDFCGF Assay (AID 2283061); conditions: primary human foreskin fibroblasts;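 also: cells exposed to compound for 24 h before the read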
Outline: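 SRB-based viability read on primary human skin fibroblasts at 24 h: TCA fixation, 0.1% dye, 560 nm. Gain or loss of signal is fitted against the DMSO negative control.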

[3] = read-out: TIMP metallopeptidase inhibitor 1 (TIMP1), TIMP1 (gene 7076); assay: BSK_hDFCGF_TIMP1: BioMAP Diversity Plus: hDFCGF Assay for TIMP metallopeptidase inhibitor 1 (TIMP1) Biomarker Activity (AID 2283062); conditions: primary human foreskin fibroblasts; actives raise or lower the signal
Outline: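 Bidirectional curve fitting against DMSO baseline yielded this endpoint, based on ELISA detection of TIMP-1 in primary human foreskin fibroblasts exposed to compound for 24 h.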

[4] = read-out: Monokine induced gamma interferon (MIG), CXCL9 (gene 4283); assay: BSK_hDFCGF_MIG: BioMAP Diversity Plus: hDFCGF Assay for Monokine induced gamma interferon (MIG) Biomarker Activity (AID 2283063); conditions: primary human foreskin fibroblasts; actives raise or lower the signal
Outline: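 Endpoint derived by bidirectional fitting relative to DMSO; MIG quantified via ELISA in primary human foreskin fibroblasts harvested 24 h after dosing.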

[5] = read-out: Matrix Metallopeptidase 1 (MMP1), MMP1 (gene 4312); assay: BSK_hDFCGF_MMP1: BioMAP Diversity Plus: hDFCGF Assay for Matrix Metallopeptidase 1 (MMP1) Biomarker Activity (AID 2283064); conditions: primary human foreskin fibroblasts; actives raise or lower the signal
Outline: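 Primary human foreskin fibroblasts exposed to chemicals for 24 h; MMP1 measured by ELISA. Cytotoxicity tracked by SRB staining in parallel cultures; bidirectional fit relative to DMSO.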

[6] = read-out: Vascular cell adhesion molecule 1 (VCAM1), VCAM1 (gene 7412); assay: BSK_hDFCGF_VCAM1: BioMAP Diversity Plus: hDFCGF Assay for Vascular cell adhesion molecule 1 (VCAM1) Biomarker Activity (AID 2283065); conditions: primary human foreskin fibroblasts; actives raise or lower the signal;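 as to AC50: VCAM-1 protein level quantified by ELISA after 24 h chemical exposure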
Outline: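 Measured after 24 h chemical treatment of primary human skin fibroblasts, VCAM-1 was detected by ELISA and concentration-response analysed in both directions versus DMSO vehicle.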

[7] = read-out: Plasminogen activator inhibitor-1 (PAI1), SERPINE1 (gene 5054); assay: BSK_hDFCGF_PAI1: BioMAP Diversity Plus: hDFCGF Assay for Plasminogen activator inhibitor-1 (PAI1) Biomarker Activity (AID 2283066); conditions: primary human foreskin fibroblasts; actives raise or lower the signal
Outline: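 Human foreskin fibroblast primary cells, 24 h chemical exposure; PAI-1 measured by ELISA. Bidirectional fitting relative to DMSO; parallel cultures stained with SRB for total protein to flag overt cytotoxicity.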

[8] = read-out: Intercellular Adhesion Molecule 1 (ICAM1), ICAM1 (gene 3383); assay: BSK_KF3CT_ICAM1: BioMAP Diversity Plus: KF3CT Assay for Intercellular Adhesion Molecule 1 (ICAM1) Biomarker Activity (AID 2283067); conditions: primary human keratinocytes with fibroblasts; actives raise or lower the signal
Outline: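 Bidirectional curve fitting against a DMSO baseline was applied to ICAM-1 ELISA signal from primary human skin co-cultures harvested 24 h after treatment, with SRB staining of parallel wells for overt cytotoxicity.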

[9] = read-out: Interferon-gamma inducible Protein 10 (IP10), CXCL10 (gene 3627); assay: BSK_KF3CT_IP10: BioMAP Diversity Plus: KF3CT Assay for Interferon-gamma inducible Protein 10 (IP10) Biomarker Activity (AID 2283068); conditions: primary human keratinocytes with fibroblasts; actives raise or lower the signal
Outline: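 In a primary skin co-culture of keratinocytes and fibroblasts, IP-10 is quantified by ELISA at 24 h after dosing. SRB staining of parallel wells monitors overt toxicity. Curves are fitted both directions against DMSO.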

[10] = BSK_KF3CT_SRB: Viability Assessment in the BioMAP Diversity Plus: KF3CT Assay (AID 2283069); conditions: primary human keratinocytes with fibroblasts;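 also: total protein by sulforhodamine B staining as a cytotoxicity measure; read 24 h after compound addition; fitted for both signal gain and loss against DMSO baseline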
Outline: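 Human keratinocyte and foreskin fibroblast co-culture exposed to chemical for 24 h. Total protein measured in parallel cultures by 0.1% sulforhodamine B staining after 10% TCA fixation, read at 560 nm; bidirectional fit relative to DMSO.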

[11] = read-out: Interleukin-1 alpha (IL1a), IL1A (gene 3552); assay: BSK_KF3CT_IL1a: BioMAP Diversity Plus: KF3CT Assay for Interleukin-1 alpha (IL1a) Biomarker Activity (AID 2283070); conditions: primary human keratinocytes with fibroblasts; actives raise or lower the signal
Outline: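 Primary human keratinocyte plus foreskin fibroblast co-culture, dosed and measured at 24 h in 96-well plates. IL-1a level quantified by ELISA; bidirectional fit relative to DMSO.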

[12] = read-out: TIMP metallopeptidase inhibitor 2 (TIMP2), TIMP2 (gene 7077); assay: BSK_KF3CT_TIMP2: BioMAP Diversity Plus: KF3CT Assay for TIMP metallopeptidase inhibitor 2 (TIMP2) Biomarker Activity (AID 2283071); conditions: primary human keratinocytes with fibroblasts; actives raise or lower the signal
Outline: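 Co-culture of human primary keratinocytes and foreskin fibroblasts, measured 24 h after chemical dosing. TIMP-2 quantified by ELISA and fitted in both directions relative to DMSO. Cytotoxicity checked in parallel cultures by SRB total-protein staining.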

[13] = read-out: C-C motif chemokine 2 (Homo sapiens) (UniProt P13500); assay: BSK_KF3CT_MCP1: BioMAP Diversity Plus: KF3CT Assay for Monocyte Chemoattractant Protein 1 (MCP1/CCL2) Biomarker Activity (AID 2283073); conditions: primary human keratinocytes with fibroblasts; actives raise or lower the signal
Outline: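 Biomarker MCP-1 is measured by ELISA in primary human keratinocytes co-cultured with foreskin fibroblasts, 24 h after chemical treatment; DMSO serves as the negative control and activity baseline.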

[14] = read-out: Matrix Metallopeptidase 9 (MMP9), MMP9 (gene 4318); assay: BSK_KF3CT_MMP9: BioMAP Diversity Plus: KF3CT Assay for Matrix Metallopeptidase 9 (MMP9) Biomarker Activity (AID 2283074); conditions: primary human keratinocytes with fibroblasts; actives raise or lower the signal;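 as to AC50: MMP9 protein level quantified by ELISA in the co-culture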
Outline: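 Human keratinocyte and foreskin fibroblast co-culture exposed to chemicals for 24 h; MMP9 biomarker measured by ELISA, bidirectional fitting relative to DMSO; cytotoxicity tracked by SRB total protein staining in parallel cultures.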

[15] = read-out: urokinase plasminogen activator (uPA), PLAU (gene 5328); assay: BSK_KF3CT_uPA: BioMAP Diversity Plus: KF3CT Assay for urokinase plasminogen activator (uPA) Biomarker Activity (AID 2283075); conditions: primary human keratinocytes with fibroblasts; actives raise or lower the signal
Outline: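 Primary human keratinocyte/foreskin fibroblast co-culture exposed to chemical; uPA measured by ELISA at 24 h. Bidirectional fit versus DMSO, with parallel SRB total-protein staining for cytotoxicity.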

[16] = read-out: E-selectin (Homo sapiens) (UniProt P16581); assay: BSK_LPS_Eselectin: BioMAP Diversity Plus: LPS Assay for Eselectin Biomarker Activity (AID 2283077); conditions: primary human HUVEC with PBMC; actives raise or lower the signal
Outline: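 Dose chemical onto LPS-driven HUVEC/PBMC co-culture; after 24 h, run ELISA for E-selectin; fit up- and down-going responses relative to DMSO control.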

[17] = read-out: Interleukin-8 (IL8), CXCL8 (gene 3576); assay: BSK_LPS_IL8: BioMAP Diversity Plus: LPS Assay for Interleukin-8 (IL8) Biomarker Activity (AID 2283078); conditions: primary human HUVEC with PBMC; actives raise or lower the signal
Outline: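 In this LPS system, chemical-treated human umbilical vein endothelium/PBMC co-cultures were harvested at 24 h for IL-8 ELISA.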

CD40, CD40 (gene 958) = assay: BSK_LPS_CD40: BioMAP Diversity Plus: LPS Assay for CD40 Biomarker Activity (AID 2283076); conditions: primary human HUVEC with PBMC; actives raise or lower the signal
Outline: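 Using a multiplexed primary human co-culture (umbilical vein endothelium plus PBMC), CD40 was read by ELISA 24 h after dosing, with cytotoxicity tracked by sulforhodamine B staining of parallel cultures and activity fitted bidirectionally versus DMSO.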

[18] = BSK_LPS_SRB: Viability Assessment in the BioMAP Diversity Plus: LPS Assay (AID 2283079); conditions: primary human HUVEC with PBMC;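 also: total protein by sulforhodamine B absorbance as a cytotoxicity measure; measured one day after compound addition; fitted in both directions against DMSO so loss or gain of signal counts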
Outline: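 Cytotoxicity endpoint in human endothelial–PBMC co-culture: 24 h exposure, then SRB (0.1%) staining, 560 nm read.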

Measured: AC50

E-selectin (Homo sapiens), sequence (P16581 whole entry, looked up): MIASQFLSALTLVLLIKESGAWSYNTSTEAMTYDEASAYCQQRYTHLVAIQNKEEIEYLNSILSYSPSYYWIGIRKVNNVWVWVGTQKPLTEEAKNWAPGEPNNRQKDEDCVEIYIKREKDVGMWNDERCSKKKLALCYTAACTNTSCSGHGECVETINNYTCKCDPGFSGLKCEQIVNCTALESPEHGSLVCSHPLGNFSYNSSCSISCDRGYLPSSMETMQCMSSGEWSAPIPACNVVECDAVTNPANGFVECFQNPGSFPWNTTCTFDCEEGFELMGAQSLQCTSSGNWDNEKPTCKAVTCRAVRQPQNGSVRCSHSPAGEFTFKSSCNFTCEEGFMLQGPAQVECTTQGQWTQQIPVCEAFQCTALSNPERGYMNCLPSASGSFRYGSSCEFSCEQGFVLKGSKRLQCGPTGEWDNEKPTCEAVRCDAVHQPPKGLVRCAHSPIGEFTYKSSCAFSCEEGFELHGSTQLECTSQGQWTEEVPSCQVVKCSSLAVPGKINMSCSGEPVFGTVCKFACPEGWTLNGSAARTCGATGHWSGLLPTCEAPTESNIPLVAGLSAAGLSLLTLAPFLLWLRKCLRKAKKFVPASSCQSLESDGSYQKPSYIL

Cc1cc(-c2ccc(N)c(C)c2)ccc1N
not listed: CD40, CD40 (gene 958) | [18]
inactive: all other assays above

Oc1c(Cl)c(Cl)c(Cl)c(Cl)c1Cl
active: [1] 6.44 µM | [3] 13.7 µM | [4] 4.29 µM | [5] 33.1 µM | [6] 10.2 µM and 4.61 µM | [7] 10.2 µM and 9.72 µM | [8] 10.2 µM and 16.6 µM | [9] 12.9 µM and 20 µM | [10] 6.37 µM | [11] 20 µM | [12] 2.02 µM and 17.3 µM | [13] 10.8 µM | [14] 6.97 µM and 6.46 µM | [15] 27.4 µM | CD40, CD40 (gene 958) 10.2 µM and 15.2 µM | [16] 27.1 µM | [17] 33.1 µM
inactive: [1] | [3] | [5] | [10] | [11] | [13] | [15] | [16] | [17]

CCOP(=S)(OCC)SCSC(C)(C)C
active: CD40, CD40 (gene 958) 36.2 µM
not listed: [18]
inactive: all other assays above

Clc1ccc(C(Cl)(Cl)Cl)cc1
inactive: all assays above

O=C(NC(=O)c1cc(F)c(F)cc1Cl)Nc1cc(F)ccc1N1CCC(C(=O)O)CC1
inactive: all assays above

Cc1cccc(C)c1N
not listed: [18]
inactive: all other assays above
